# Source: PubChem BioAssay
# This is a sample that favours compounds with a hit; in the whole collection about 2.3% have one here.
# M1 ag: human M1 muscarinic receptor agonists, primary screen, Fluo-8 calcium fluorescence, CHO-K1 cells, HTS; hit rate 0.33% among 360,000; CHO-K1 hM1, agonist mode; 0% DMSO, 100% acetylcholine EC100; AID 588814, 2011; activation, % at 3 µM;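 active = activation above the run's mean compound activation plus 3 SD, cut at about 16% in these data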;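 also: peak over basal fluorescence ratio within a 140 s kinetic read after compound addition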
# Target sequence (P11229 whole entry, looked up): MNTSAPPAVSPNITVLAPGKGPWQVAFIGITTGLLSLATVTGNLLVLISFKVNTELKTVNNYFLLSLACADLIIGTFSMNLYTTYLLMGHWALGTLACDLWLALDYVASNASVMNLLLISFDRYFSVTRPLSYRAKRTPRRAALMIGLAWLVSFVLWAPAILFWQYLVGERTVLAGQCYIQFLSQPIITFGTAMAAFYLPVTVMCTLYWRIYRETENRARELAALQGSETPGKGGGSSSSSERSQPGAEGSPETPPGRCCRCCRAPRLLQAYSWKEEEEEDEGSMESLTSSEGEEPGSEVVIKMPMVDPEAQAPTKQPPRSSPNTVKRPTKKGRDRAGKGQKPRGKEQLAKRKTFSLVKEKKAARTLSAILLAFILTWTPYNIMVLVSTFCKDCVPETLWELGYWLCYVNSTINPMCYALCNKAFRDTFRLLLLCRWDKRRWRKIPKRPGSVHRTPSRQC
# CHO-K1 Ca antag: M1 antagonist counterscreen hit in parental CHO-K1 cells; ATP-induced calcium, Fluo-8 fluorescence; hit rate 0.6% among 360,000; inhibition, % at 3 µM;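 active = inhibition above a per-plate cutoff, the plate's mean sample inhibition plus 3 SD, cut at about 24% in these data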;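 also: 0% = DMSO plus EC80 ATP and 100% = DMSO alone without ATP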
# CHRM1 antagonist: human M1 muscarinic receptor antagonists, primary screen, CHO-K1 cells, Fluo-8 calcium fluorescence, 1536-well. Muscarinic acetylcholine receptor M1 (Homo sapiens), P11229. CHO-K1 hM1, ACh EC80 antagonist. inhibition, % at 3 µM. hit rate 1.3% among 360,000;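 active = percent inhibition above its own plate's cutoff, namely the mean of that plate's compound wells plus 3 SD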;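 also: peak over basal fluorescence ratio during 140 s after agonist addition; 0% = ACh EC80 plus DMSO and 100% = DMSO alone without agonist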
# CHO-K1 Ca PAM: nonselective calcium activators in parental CHO-K1 cells, primary screen, counter-screen for M1 PAM project, cell-based, Fluo-8 calcium fluorescence, full deck, 1536-well. ATP EC20; 0% at ATP EC20, 100% at ATP max. activation, % at 3 µM. hit rate 0.02% among 360,000. AID 602247, 2012;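 active = activation above the run cutoff, the mean activation of all test compounds plus 3 SD, cut at about 40% in these data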;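 also: peak over basal fluorescence ratio in a 140 s read after ATP addition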
# M1 PAM: human M1 muscarinic receptor positive allosteric modulators, primary screen, CHO-K1 cells, Fluo-8 calcium fluorescence, 1536-well | Muscarinic acetylcholine receptor M1 (Homo sapiens), P11229 | CHO-K1 hM1, ACh EC20; 0% = ACh EC20, 100% = maximal ACh | activation, % at 3 µM | hit rate 0.088% among 360,000 | AID 588819, 2011; in the data active = activation above about 19%, passing the limit was not always enough
# CHO-K1 Ca ag: counter-screen for M1 agonists: effect in parental CHO-K1 cells | activation, % at 3 µM | Fluo-8 calcium fluorescence; scaled to maximal ATP response, vehicle zero | hit rate 0.48% among 360,000 | AID 602248, 2012; in the data active = activation above about 15%;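 also: untransfected CHO-K1 host cells lacking M1 receptor as counterscreen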
# * marks the source's active call; other numbers are inactive results; x = not tested or not shown.
SMILES,M1 ag,CHO-K1 Ca antag,CHRM1 antagonist,CHO-K1 Ca PAM,M1 PAM,CHO-K1 Ca ag
CCOC(=O)C1(Cc2cccc(OC)c2)CCN(C/C=C/c2ccc(OC)cc2)CC1,-13,20,33*,-13,-30,4
Cc1cc(/C=N/n2cnnc2)c(C)n1-c1ccc(OCc2ccc(Cl)cc2Cl)cc1,-1,43*,37,-4,-15,8
CCN1CCN(c2ccc(S(=O)(=O)N3CCOCC3)cc2NC(=O)c2ccccc2SC)CC1,24*,9,-10,-7,0,0
O=C(c1ccc2c(c1)OCO2)C1CCCN(Cc2cccc(C(F)(F)F)c2)C1 (configuration not stated),-7,-2,63*,-1,-24,0
Cc1cccc(NC(=O)C2CCCN2/C=C/C(=O)C(F)(F)F)c1C (configuration not stated),-7,-3,-3,22,8,5
Cc1c(NC(=O)Nc2ccccc2)c(=O)n(-c2ccccc2)n1C,-4,-9,15,6,-6,0
COC(=O)c1ccc(CSc2ccc3nnc(-c4cccc(F)c4)n3n2)o1,-11,12,38*,-7,-19,1
OC1(c2cccs2)CN(c2ccccc2)C2=[N+]1CCCC2 (configuration not stated),-5,-13,-7,12,7,0
Cc1ccc(NC(=O)COC(=O)c2ccccc2F)cc1S(=O)(=O)N1CCCCC1,0,-10,9,-13,-8,7
COc1ccc(C(=O)Nc2cc(C)nn2-c2ccc(C)cc2)cc1,-4,-2,-5,25,5,1
O=C(NCCNC(=O)c1cc(Cl)ccc1Cl)c1ccccn1,-2,8,-5,-19,3,0
O=C(CN1CCCCCC1)Nc1ccccc1Oc1ccccc1,-9,-18,41*,16,-26,0
CCN(CC)c1ccc(/C=C/c2ccc3ccc(OC)cc3[n+]2CC)cc1,3,57*,48*,-25,-14,11
Cc1occc1C(=O)N1CCC2(CCCN(Cc3ccc(F)c(F)c3)C2)C1 (configuration not stated),-7,-4,65*,-7,-24,0
O=c1[nH]c(N2CCOCC2)nc2c1CCCC2,0,0,-4,12,4,0
C=CCOc1ccccc1CN1CCC(Cc2ccccc2)CC1,-8,-11,19,21,-15,2
CCOC(=O)N1CCN(C2=NC3(CCCCC3)C(C#N)C(=O)N2)CC1 (configuration not stated),-6,-9,-4,19,14,0
Nc1ccc2nc3n(c(=O)c2c1)CCC3,3,26*,-2,-5,6,0
COc1ccc(NC(=O)CN2CCN(c3ccccc3)CC2)cc1,-5,5,2,3,8,0
CN1CCN(c2ccc(C(F)(F)F)cc2NC(=O)Nc2ccccc2)CC1,-1,17,6,6,0,21*
COc1cc(OC)c(Nc2cc(C)nc3nc(C)nn23)cc1Cl,-3,0,103*,12,2,0
Cc1ccc(CNC(=O)c2cc(S(=O)(=O)N3CCCCC3)ccc2N2CCOCC2)cc1,-9,-16,0,9,6,1
C=C1C(=O)[C@]23C[C@H]1CCC2[C@@]1(C)C(C[C@@H]3O)[C@](C)(C(=O)OC)CC[C@@H]1OC(C)=O (some centres not stated),-6,29*,52*,0,-23,6
Cc1cc(Cl)c(OCCOCCN2CCC(C)CC2)c(Br)c1,-10,14,55*,-13,-24,0
O=C(NCc1ccco1)c1ccccc1NS(=O)(=O)c1ccc(Br)s1,1,24*,-2,0,-1,8
SMILES,M1 ag,CHO-K1 Ca antag,CHRM1 antagonist,CHO-K1 Ca PAM,M1 PAM,CHO-K1 Ca ag
CC(C)C(O)(C#CCN1CCCCCC1)c1ccccc1 (configuration not stated),-14,-3,87*,19,-33,1
CC(C)(C)OC(=O)C[C@@H]1C/C=C\C[C@H](CC(=O)N(CCO)Cc2ccccc2)C(=O)N[C@@H](Cc2c[nH]c3ccccc23)COC1=O,-9,-5,-2,-11,0,0
c1coc(CN(Cc2ccco2)c2ncnc3c2oc2ccccc23)c1,0,10,37*,17,-16,6
O=C(O)c1cccc(Nc2nc(-c3ccc([N+](=O)[O-])cc3)nc3ccccc23)c1,-2,-7,-9,7,2,2
CCOC(=O)c1[nH]c(C)c(CN(C(C)=O)c2ccc(OCC)cc2)c1C,-14,-6,26*,24,-29,1
O=C(Nc1nc(-c2cc3ccccc3o2)cs1)c1ccc(S(=O)(=O)N2CCCC2)cc1,2,17,10,-10,-8,2
COCc1c(C(=O)OCC(=O)NCc2ccco2)oc2ccccc12,-7,24*,-6,-14,3,0
Cc1cc(/C=C(/C#N)c2cccc(F)c2)c(C)n1-c1cccnc1,-13,-16,34*,-4,-35,2
COc1ccc(NC(=O)CNC(=O)c2nn(-c3ccc(OC)c(OC)c3)c(=O)c3ccccc23)c(OC)c1,0,-7,1,1,3,7
CC(=O)N1CC(c2ccccc2)C(c2ccc(Cl)cc2)=N1 (configuration not stated),-10,-5,-6,11,6,0
COc1ccc(/C(C)=N/OCC(=O)Nc2nc3ccccc3s2)cc1OC,-3,2,12,13,-9,19*
NS(=O)(=O)c1ccc(CCNC(=O)c2ccc(C#CC3(O)CCCCC3)cc2)cc1,0,20,38*,0,-22,6
O=C(CN1CCOCC1)Nc1cccc(C(=O)Nc2cccc(C(F)(F)F)c2)c1,-1,0,-5,6,5,1
CC1(C)CC(=O)C(C=NCCN2CCOCC2)=C(O)C1,-2,-15,-27,19,4,0
CCCC1c2ccc(C)n2CCN1C(=O)Nc1ccc(F)cc1 (configuration not stated),-1,2,-13,1,10,2
C(=NNc1nnn(Cc2ccccc2)n1)c1ccccc1,-3,-8,-5,11,5,3
CN1/C(=C\C(=O)c2cncc(Br)c2)C(C)(C)c2ccccc21,-7,24*,14,-16,-12,1
CCCCC1CCC(C(=O)N(CCC(C)C)c2c(N)n(CCCC)c(=O)[nH]c2=O)CC1 (configuration not stated),-1,-16,-17,21,14,0
C=CC[C@@H](CC(=O)N[C@H](CO)Cc1ccccc1)C(=O)NC[C@H](OC(=O)[C@@H](CC=C)Cc1ccc(F)cc1)c1ccccc1,-4,-4,34*,2,-19,4
